Yeast superoxide: reduction of superoxide in aged yeast, primary screen, HTS | S. cerevisiae aged cells, superoxide DHE fluorescence; hits give low values | superoxide response (% of plate mean), % at 10 µM | 0.18% of 330,000 active;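 active = superoxide response under a set limit, about three screen SD below normal, cut at about 65% in these data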;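 note: yeast aged for seven days with compound at 30 °C before DHE staining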
HGIII-sPLA2 inh: human group III sPLA2 inhibitors, primary screen, biochemical, QFRET, BODIPY PC-A2 liposome substrate. 0.56% of 370,000 active. Group 3 secretory phospholipase A2 (Homo sapiens), Q9NZ20. QFRET BODIPY PC-A2 liposome hydrolysis, fluorescence. inhibition, % at 12.2 µM;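 active = inhibition above mean plus 3 SD of compounds lying within the high and low control bounds, cut at about 19% in these data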
HIF act: HIF pathway transcriptional activators, primary screen, cell-based, U2OS HRE-luciferase, luminescence; activation, % at 7.5 µM (by protocol); U2OS HRE-luciferase reporter; normalized: DMSO 0%, desferrioxamine 100%; AID 1910, 2009; 0.32% of 300,000 active;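 active = mean activation of at least 10% of the iron chelator positive control signal, with at least half of replicates also reaching 10%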
PLCb3 inh: human PLC-beta3 inhibitors, primary screen, biochemical, fluorescence. Purified PLC-beta3, fluorogenic substrate. inhibition, % at 12.2 µM. 0.18% of 370,000 active. AID 720704, 2013; in the data active = inhibition above about 11%
PLCg1 inh: PLC-gamma1 enzyme inhibitors, primary screen, biochemical, fluorescence, purified enzyme; 0.84% of 370,000 active; AID 720700, 2013; inhibition, % at 12.2 µM; 1-phosphatidylinositol 4,5-bisphosphate phosphodiesterase gamma-1 (Homo sapiens), P19174; fluorogenic substrate; in the data active = inhibition above about 9.5%
AHR act: AHR activators, primary screen, cell-based, luminescence, luciferase reporter, human | Aryl hydrocarbon receptor (Homo sapiens), P35869 | AHR-responsive luciferase reporter cells | activation, % at 5 µM | 2.5% of 320,000 active; in the data active = activation above about 47%
Target sequence (P35869 whole entry, looked up): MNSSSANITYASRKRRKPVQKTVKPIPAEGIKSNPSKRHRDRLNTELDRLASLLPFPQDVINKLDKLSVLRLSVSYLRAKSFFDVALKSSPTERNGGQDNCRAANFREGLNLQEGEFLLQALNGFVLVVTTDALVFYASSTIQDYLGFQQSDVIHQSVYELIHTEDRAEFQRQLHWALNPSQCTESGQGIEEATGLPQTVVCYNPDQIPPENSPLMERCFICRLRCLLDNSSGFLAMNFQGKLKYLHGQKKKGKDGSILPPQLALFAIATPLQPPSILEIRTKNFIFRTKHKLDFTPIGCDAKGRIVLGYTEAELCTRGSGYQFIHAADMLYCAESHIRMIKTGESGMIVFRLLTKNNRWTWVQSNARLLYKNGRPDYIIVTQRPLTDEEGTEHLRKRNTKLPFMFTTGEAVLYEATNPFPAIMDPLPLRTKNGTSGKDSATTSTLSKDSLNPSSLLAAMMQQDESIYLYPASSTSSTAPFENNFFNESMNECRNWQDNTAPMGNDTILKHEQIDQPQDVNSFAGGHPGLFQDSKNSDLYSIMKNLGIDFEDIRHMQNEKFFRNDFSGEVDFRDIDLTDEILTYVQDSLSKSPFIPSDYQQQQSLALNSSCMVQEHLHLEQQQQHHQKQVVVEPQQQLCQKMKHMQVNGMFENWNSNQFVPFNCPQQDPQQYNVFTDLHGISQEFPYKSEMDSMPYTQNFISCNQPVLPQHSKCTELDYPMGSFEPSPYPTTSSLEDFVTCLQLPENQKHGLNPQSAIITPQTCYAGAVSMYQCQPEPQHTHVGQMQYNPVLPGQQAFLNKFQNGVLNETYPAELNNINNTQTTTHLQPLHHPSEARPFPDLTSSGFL
Each line names hits and unclear results; the compound was inactive in the other large screens. Rows were chosen to be rich in hits. Some 3.9% of all compounds tested hit in one or more screens of this group.

Cc1cc(NC(=S)NC(=O)C2CC2)ccc1Br	AHR act 105.6
CCOC(=O)c1sc(N)c(C#N)c1CSc1nc2ccc(C)cc2[nH]1	AHR act 70.1
COc1ccc(-c2csc(Nc3cccc(C)n3)n2)cc1C	none (no result: AHR act)
CC(=O)Nc1ccc(S(=O)(=O)NCC2CCN(C(=O)C(=O)c3cccs3)CC2)cc1	none (no result: Yeast superoxide, HIF act, AHR act)
CCOc1cc(/C=N/NC(=O)c2cccnc2)ccc1OCc1ccc(C(=O)OC)o1	HIF act 14
C(=N\Nc1nc2ccccc2[nH]1)/c1cccs1	AHR act 74
COc1ccc(C(=O)OCCCN(C)C2CN(Cc3cn(Cc4ccccc4C(F)(F)F)nn3)S(=O)(=O)C2)cc1OC (stereo not given)	none (no result: Yeast superoxide, HIF act, AHR act)
CCCCCCN1C[C@@H](O)[C@H](n2cc(COC(=O)c3ccccc3)nn2)C[C@@H]1c1ccccc1	none (no result: Yeast superoxide, HIF act, AHR act)
CC(CCN1CCC(C(O)(c2ccccc2)c2ccccc2)CC1)Oc1ccc(C#N)c(F)c1 (stereo not given)	none (no result: Yeast superoxide, HIF act, AHR act)
CCn1c(=N)n(CC(=O)c2ccc(Br)s2)c2ccccc21	AHR act 48
CCN(c1ccccc1C(=O)O)S(=O)(=O)c1ccc2[nH]c(=O)[nH]c2c1	none (no result: AHR act)
O=C(O)CSc1cc(NS(=O)(=O)c2ccc(Br)cc2)c2ccccc2c1O	AHR act 48.8
Cc1cc(C)nc(N/N=C/c2ccc(N3CCOCC3)cc2)n1	none
CN(C)c1ccc(NC(=S)c2ccc3ccccc3n2)cc1	AHR act 48
Cn1c(O)c(/C=N/Nc2ccccc2)c(=O)n(C)c1=O	AHR act 58
O=C1CC(SC(=S)C2CCCC2=O)C(=O)N1 (stereo not given)	PLCg1 inh 12 (no result: Yeast superoxide, HIF act, AHR act)
CCCCCn1c(SCC(=O)CC(=O)OCC)nc2cc(C(=O)N3CCC(C(N)=O)CC3)ccc2c1=O	none
COCC(=O)OC1CCn2c1nc1c2C(=O)C(C)=C(NC(C)=O)C1=O (stereo not given)	PLCg1 inh 14.5 (no result: Yeast superoxide, HIF act, AHR act)
COc1ccc(Nc2nccc(OC)c2C#N)cc1	none
CCN(Cc1ccccc1)C(=O)c1cc(-c2ccc(OC)c(OC)c2)nc2ccccc12	AHR act 69
c1ccc2nc(-c3nc4ccccc4o3)ccc2c1	AHR act 90.0
O=C(NC1CCCC1)C1c2ccccc2OCC(=O)N1C1CC1 (stereo not given)	none (no result: Yeast superoxide, HIF act, AHR act)
Clc1ccc(-n2c(Cc3cccs3)nnc2SC/C=C/c2ccccc2)cc1	none (no result: Yeast superoxide, HIF act, AHR act)
CN1CC=C2C(C#N)=C(N)C(C#N)(C#N)C(CCc3ccccc3)C2C1 (stereo not given)	AHR act 56.1 (no result: HGIII-sPLA2 inh, PLCb3 inh, PLCg1 inh)
C/C(=N\NC(=O)c1nn(C)c(C)c1Br)c1ccc(NC(=O)c2ccoc2C)cc1	none
CCCNC(=O)C[C@H]1CC[C@H]2[C@@H](COc3ccc(NC(=O)Nc4ccccc4)cc3C(=O)N2C)O1	none (no result: Yeast superoxide, HIF act, AHR act)
CCCOc1ccc(CNC(=S)Nc2ccccc2)cc1Cl	AHR act 76.5
O=c1cc(-c2ccc(O)c(O)c2)oc2cc(O)c(C3OC(CO)C(O)C(O)C3O)c(O)c12 (stereo not given)	none
COc1ccc2c(c1)c1ncn(CCN3CCCC3)c(=O)c1n2C	none
CC(=O)Nc1ccc(NC(=O)c2ccc([N+](=O)[O-])cc2Cl)cc1	none
COc1cc(/C=N/NC(=O)c2cc3ccccc3[nH]2)ccc1O	AHR act 53
COC(=O)[C@]12C[C@H](CC(=O)NCc3cccc(C(F)(F)F)c3)C(=O)N(CCc3ccc(OC)c(OC)c3)C1=C[C@H](C(C)C)O[C@@H]2C1CC1	none (no result: Yeast superoxide, HIF act, AHR act)
COC(=O)c1cc(-c2c(C)noc2C)c(=O)n2c1CCC2	none (no result: Yeast superoxide, HIF act, AHR act)
Cc1cc(C(=O)COc2cc(F)ccc2[N+](=O)[O-])c(C)n1CC1CCCO1 (stereo not given)	none (no result: HIF act)
COc1ccc(C(=O)CSc2nncn2C)cc1	HIF act 22
Cc1ccc(/C=N/NC(=O)c2cccc3ccccc23)o1	none
COc1cccc(CNC(=O)C2Cc3ccccc3CN2C(C)=O)c1 (stereo not given)	none
Cc1ccc(C(=O)N/N=C\C=C\c2ccccc2[N+](=O)[O-])cn1	AHR act 58.9
COc1cc(O)oc1C=Nc1ccc(C(F)(F)F)cc1	AHR act 53.9
Cc1ccsc1/C=N/Nc1nc2ccccc2[nH]1	none (no result: Yeast superoxide, AHR act)
Cc1ccc(S(=O)(=O)Nc2cc(-c3ccc(Cl)cc3)nn2C)cc1	HIF act 18.8
COc1ccc(OC)c(NC(=O)Nc2c(O)ccc3ccccc23)c1	AHR act 62.7
Cc1[nH]nc(N=Cc2c(O)n(C)c(=O)n(C)c2=O)c1-c1ccccc1	none (no result: HGIII-sPLA2 inh, PLCb3 inh, PLCg1 inh)
Cc1ccc(C(=O)N/N=C\c2ccccc2[N+](=O)[O-])cn1	none (no result: Yeast superoxide, AHR act)
Cc1ccc(/C=N/Nc2cccc3cccnc23)c(O)c1	AHR act 60.0
COCCN1C(=O)CCC1(C)C(=O)Nc1ccc2c(c1)OCCO2 (stereo not given)	none (no result: Yeast superoxide, HIF act, AHR act)
CCOc1cc(C(c2c(C)[nH][nH]c2=O)c2c(C)[nH][nH]c2=O)cc(Br)c1OC	none
CC(=O)Nc1cccc(NC(=S)Nc2cccc3ccccc23)c1	none
COc1ccc(C(C)=O)cc1Cn1c(C)c(C(=O)NCCC#N)sc1=O	none (no result: Yeast superoxide, HIF act, AHR act)
CN(C)c1ccc(N=Nc2ccccc2C(=O)OCC(=O)NCC2CCCCC2)cc1	PLCg1 inh 11
Cc1cc(C)nc(NC(=S)N2CCN(c3ncc(C(F)(F)F)cc3Cl)CC2)c1	none (no result: Yeast superoxide, HIF act, AHR act)
Cn1c(=NC(=O)c2ccco2)sc2ccccc21	AHR act 71
Cc1cc(Cl)c(S(=O)(=O)NC(C(=O)O)C(C)C)cc1OCC(=O)NC1CCCCC1 (stereo not given)	none
O=C(/C=C/c1cccc([N+](=O)[O-])c1)N1CCN(Cc2ccc3c(c2)OCO3)CC1	none
Cc1nc(SCc2nc3ccccc3[nH]2)c2oc3cc(Br)ccc3c2n1	AHR act 77.1 (no result: HIF act)
C#CCn1c(O)c(N=NC(=O)C(O)c2ccccc2)c2ccccc21 (stereo not given)	AHR act 67
CC(=O)n1cc([C@H]2C=C(C(N)=O)O[C@@H](OCc3ccc(CO)cc3)C2)c2ccccc21	AHR act 73
O=C(CCNC(=O)C1CCN(S(=O)(=O)c2ccc(F)cc2)CC1)Nc1ccccc1	none
COc1ccc(NC(=S)N/N=C/c2ccc(F)c(F)c2)cc1	AHR act 114
COc1ccc(NC(=O)Nc2ccc(CC(=O)O)cc2)cc1	HIF act 27
CC(C)(C)c1ccc(C(=O)N/C(N)=N/c2nc3ccccc3o2)cc1	none (no result: HGIII-sPLA2 inh, PLCb3 inh, PLCg1 inh)
Cc1cccc(NC(=O)c2ccc3ccccc3n2)c1C	AHR act 58
